Measured values: PubChem BioAssay

Test: compound effects on differentiated 3T3-L1 adipocyte viability – cell-based, 3T3-L1 adipocytes, calcein-AM fluorescence, 48 h, basal, profiling panel (AID 1163); note: test concentration not given here
Settings: 3T3-L1 adipocytes viability, higher = more signal

Row | Structure (SMILES) | z-score
1 | Cc1ccc(N2C(=O)c3ccccc3[C@@H](C(=O)NC3CC3)[C@@H]2c2ccc(CO)cc2)nc1 | 0.516
2 | CCCCC(CC)C(O)C1C=CC2C(=O)N(Cc3ccccc3)C(=O)C2N1n1cnnc1 (stereo unspecified) | -0.498
3 | C[C@H]1NC(=O)[C@@]23C(=O)N[C@@H](Cc4ccccc4)C2[C@H](C)[C@@]2(C)O[C@H]2C3/C=C/C/C=C\CNC(=O)[C@@H]2CCCN2C1=O (stereo partly specified) | 0.286
4 | CC(=O)n1cc(C(O)C2C=CC3C(=O)N(c4ccccc4)C(=O)C3N2Nc2ccc([N+](=O)[O-])cc2)c2ccccc21 (stereo unspecified) | -0.479
5 | C[C@@]1([C@@H](NC(=O)c2ccc(-c3ccccc3)cc2)c2ccc(Cl)cc2)C[C@H]1C1CCCCC1 | -0.52
6 | C=CCNC(=O)[C@@H]1[C@H]2C(=O)O[C@H](c3ccccc3)[C@H](c3ccccc3)N2[C@H](c2ccc(O)cc2)[C@@]12C(=O)Nc1ccc(C#CCNC(N)=O)cc12 | 1.09
7 | C=C(/C(=C/C[C@H](OC(C)=O)c1ccccc1OCCO)c1cnc2ccccc2c1)C(C)C | -0.665
8 | COc1ccc(/C=C/C=O)cc1 | -0.243
9 | COCCOC(=O)N1C(=O)[C@@]2(c3cc(C#Cc4ccc(OC)cc4)ccc31)[C@H](c1ccc(OCCO)cc1)N1[C@H](c3ccccc3)[C@H](c3ccccc3)OC(=O)[C@H]1[C@@H]2C(=O)N1CCN(c2ncccn2)CC1 | 0.901
10 | COc1ccc(CCNC(=O)[C@@]2(Sc3ccc(C)cc3)CC(=O)N(C3Cc4ccccc4C3)[C@@H]2c2ccc(CO)cc2I)cc1 | 0.129
11 | COc1ccc([Si](C)(C)[C@@H]2[C@@H](CC(=O)N3CCC[C@H]3CO)O[C@]3(C(=O)N(c4ccccc4)c4ccccc43)[C@H]2C)cc1 | 0.93
12 | COc1ccc(C#Cc2ccc3c(c2)[C@]2(C(=O)N3)[C@H](C(=O)NC[C@H](O)c3ccccc3)[C@H]3C(=O)O[C@H](c4ccccc4)[C@H](c4ccccc4)N3[C@@H]2c2ccc(O)cc2)cc1 | -0.753
13 | CC(C)C[C@@H]1NC(=O)[C@@H]2C[C@H](C(=O)O)[C@H](c3cccc(OCCO)c3)N2C1=O | 0.237
14 | CC#CC(=O)Oc1ccccc1C=CC(=O)OCC | -0.228
15 | CO[C@H]1O[C@H](CO)[C@@H](OC(=O)Nc2ccccc2)[C@H](OC(=O)Nc2ccccc2)[C@@H]1OC(=O)Nc1ccccc1 | 0.875
16 | COCCOC(=O)N1C(=O)[C@@]2(c3ccccc31)[C@H](C(=O)N1CCc3cc(OC)c(OC)cc3C1)[C@H]1C(=O)O[C@H](c3ccccc3)[C@H](c3ccccc3)N1[C@@H]2c1ccc(OCCO)cc1 | 1.48
17 | O=C1N(Cc2ccccc2)c2ccccc2[C@@H]2OC(c3ccc(OCCCO)cc3)=N[C@]12CCS(=O)(=O)c1ccccc1 | 0.0205
18 | C=C(CCCC)C(=O)CC[C@@H](OC(=O)c1ccccc1-c1ccccc1C(=O)O)c1ccc(OCCO)cc1 | 1.22

Row | Structure (SMILES) | z-score
19 | NC(=O)N1C(=O)C2C(C1=O)C1C=C(c3ccc(CO)cc3)C2C(c2cccs2)N1Cc1cccc(OC(F)(F)F)c1 (stereo unspecified) | 0.868
20 | COc1ccc([C@H]2OC[C@@H]3C[C@@H](Cc4ccccc4)C(=O)N32)cc1 | 0.0138
21 | NC(=O)NCC#Cc1ccc2c(c1)[C@]1(C(=O)N2)[C@H](c2ccccc2OCCO)N2[C@H](c3ccccc3)[C@H](c3ccccc3)OC(=O)[C@H]2[C@@H]1C(=O)Nc1nc2ccccc2s1 | 0.226
22 | COc1ccc(C(=O)Nc2ccc(CN3C(=O)[C@]4(O[C@H](CCO)[C@@H]([Si](C)(C)c5ccc(OC)cc5)[C@@H]4C)c4ccccc43)cc2)cc1 | -0.0656
23 | C#C[C@H](O[Si](C#Cc1ccc(Oc2ccccc2)cc1)(C(C)C)C(C)C)c1ccccc1 | -1.19
24 | COc1ccc([Si](C)(C)[C@H]2[C@H](CCO)O[C@@]3(C(=O)N(Cc4ccc(N(C=O)c5ccccc5)cc4)c4ccccc43)[C@@H]2C)cc1 | -1.32
25 | CC(=O)NCCCC[C@@H]1NC(=O)[C@H]2C[C@@H](C(=O)NCCCCCCNC(=O)CS)[C@@H](c3ccc(O)cc3)N2C1=O | 0.726
26 | C=CCNC(=O)[C@H]1[C@@H]2C(=O)O[C@@H](c3ccccc3)[C@@H](c3ccccc3)N2[C@@H](c2ccccc2OCCO)[C@]12C(=O)Nc1ccc(C#CCCO)cc12 | 1.04
27 | O=C1O[C@@H](c2ccccc2)[C@@H](c2ccccc2)N2[C@@H](c3ccccc3OCCO)[C@]3(C(=O)Nc4ccc(C#CC5=CCCCC5)cc43)[C@@H](C(=O)N3CCCCCCC3)[C@H]12 | 0.25
28 | C=C[C@@H](COC(=O)OC(C)(C)C)N(Cc1ccc(OC)cc1)S(=O)(=O)c1ccc(Br)cc1 | 0.332
29 | C=C(/C(=C/C[C@H](OC(C)=O)c1ccc(CO)o1)c1cc(C(=O)OC)ccc1OC)C(C)C | 1.4
30 | COc1ccc(CCNC(=O)[C@@]2(Sc3ccc(C)cc3)CC(=O)N(C(C)C)[C@@H]2c2ccc(CO)cc2I)cc1 | 0.345
31 | COc1ccc(CCNC(=O)[C@@]2(C)c3ccccc3C(=O)N(C(C)C)[C@H]2c2ccc(CO)cc2)cc1 | -0.103
32 | CC(C)N1C(=O)[C@@]2(Cc3ccccc31)c1ccccc1C(=O)N(Cc1ccccc1Cl)[C@H]2c1ccc(CO)cc1 | -0.24
33 | C=CCOC(=O)[C@H]1[C@@H]2C(=O)O[C@@H](c3ccccc3)[C@@H](c3ccccc3)N2[C@@H](c2ccc(OCCOC(=O)[C@H]3C[C@H]4C(=O)N[C@@H](CCCCN(C)C)C(=O)N4[C@H]3c3ccc(O)cc3)cc2)[C@]12C(=O)Nc1ccc(I)cc12 | -0.032
34 | CC(C)OC(=O)C=C1C[C@@H](c2ccccn2)O[C@@H](c2ccccn2)O1 | -0.631
35 | COC(=O)[C@@]1(Cc2ccc(OC)cc2)[C@H]2c3cc(C(=O)N(C)C)n(CCc4ccccn4)c3C[C@H]2CN1C(=O)c1ccccc1 | -0.812
36 | COC(=O)[C@@]1(Cc2ccccc2)N=C(c2ccc(OCCCO)cc2)O[C@H]1c1ccccc1 | 0.598
